Screening results (PubChem)
KKLEB cytotox = cytotoxicity in KKLEB CF airway cells, primary screen, cytotoxicity control for CF NF-kB inhibitor project, cell-based, uHTS, fluorescence assay plates; KKLEB CF airway cells viability, ATPlite luminescence, overnight; hits give low values; cells stimulated with P. aeruginosa culture filtrate; activity change (cytotoxicity), % at 5 µM; hit rate 0.36% among 360,000;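 active means corrected activity change at or below -50% at 5 µM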
CF NFkB block = inhibitors of PAF-induced NF-kB signaling, primary screen, cell-based, GFP fluorescence, uHTS. KKLEB NF-kB-GFP reporter, GFP fluorescence overnight. inhibition, % at 5 µM. hit rate 0.86% among 360,000. AID 588850, 2011;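 active means at least 50% inhibition at 5 µM, scaled per plate between neutral and stimulator controls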;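 further: PAF is a Pseudomonas aeruginosa culture filtrate used as stimulus; plate controls were PAF-stimulated DMSO wells for no effect and unstimulated DMSO wells for full effect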
HIF-2a inh = HIF-2a reporter inhibitors, primary screen, luminescence, 786-0 RCC cells; 786-0 RCC cells HIF-2a reporter, luciferase luminescence, overnight; inhibition, % at 18.8 µM; hit rate 0.72% among 360,000; AID 624352, 2012;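 active means inhibition of the luminescence signal of 40% or more relative to plate controls, in a single-dose primary screen at 18.75 µM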
Peg3 prom inh = Peg3 promoter-driven luciferase inhibitors, primary screen, cell-based, HeLa, luciferase luminescence. hit rate 1.7% among 360,000. HeLa PEG-Prom luciferase reporter, overnight. inhibition, % at 20 µM;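 active means inhibition of at least 50% at 20 µM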
TROY NFkB inh = inhibitors of TROY-driven NF-kB signaling, primary screen, Q293 LMP1-TROYcd cells, NF-kB luciferase, uHTS. Q293 LMP1-TROYcd NF-kB luciferase reporter, 4 h. inhibition, % at 10 µM. hit rate 0.98% among 360,000. AID 1347056, 2019;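 active means compounds whose plate-normalised and pattern-corrected inhibition of the luciferase reporter signal at the single screening dose is 50% or more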
TWEAK-Fn14 inh = inhibitors of TWEAK-Fn14 signaling, primary screen, luciferase reporter cells, uHTS; inhibition, % at 10 µM; TWEAK-stimulated Fn14 reporter cells, luciferase luminescence, 8 h; hit rate 2% among 360,000; AID 1159606, 2016; in the data active means inhibition above about 50%
Mdm2-MdmX confirm = retested Mdm2-MdmX interaction blockers, confirmation, cell-based, luminescence, single concentration, set 2 | shares compounds with HIF-2a inh | inhibition, % at 8 µM | hit rate 99% among 740 | SaOS-2 split-luciferase Mdm2/MdmX complementation;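 active means mean inhibition of the luminescence signal across two replicates at or above 26 percent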
Target sequence (O15151 whole entry, looked up): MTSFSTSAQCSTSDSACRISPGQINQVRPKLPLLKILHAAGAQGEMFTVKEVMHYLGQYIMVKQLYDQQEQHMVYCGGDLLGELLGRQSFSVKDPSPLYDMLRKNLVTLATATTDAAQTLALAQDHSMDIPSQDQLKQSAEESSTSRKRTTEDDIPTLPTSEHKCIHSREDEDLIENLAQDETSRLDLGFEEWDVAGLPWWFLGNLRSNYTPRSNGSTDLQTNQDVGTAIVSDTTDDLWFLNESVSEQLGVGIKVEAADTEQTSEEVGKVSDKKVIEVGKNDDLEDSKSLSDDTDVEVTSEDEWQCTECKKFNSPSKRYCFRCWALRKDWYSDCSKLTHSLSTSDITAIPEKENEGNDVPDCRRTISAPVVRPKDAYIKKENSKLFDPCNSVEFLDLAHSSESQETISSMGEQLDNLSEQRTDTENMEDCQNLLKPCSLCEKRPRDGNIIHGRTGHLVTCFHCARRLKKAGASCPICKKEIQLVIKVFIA
Target sequence (Q00987 whole entry, looked up): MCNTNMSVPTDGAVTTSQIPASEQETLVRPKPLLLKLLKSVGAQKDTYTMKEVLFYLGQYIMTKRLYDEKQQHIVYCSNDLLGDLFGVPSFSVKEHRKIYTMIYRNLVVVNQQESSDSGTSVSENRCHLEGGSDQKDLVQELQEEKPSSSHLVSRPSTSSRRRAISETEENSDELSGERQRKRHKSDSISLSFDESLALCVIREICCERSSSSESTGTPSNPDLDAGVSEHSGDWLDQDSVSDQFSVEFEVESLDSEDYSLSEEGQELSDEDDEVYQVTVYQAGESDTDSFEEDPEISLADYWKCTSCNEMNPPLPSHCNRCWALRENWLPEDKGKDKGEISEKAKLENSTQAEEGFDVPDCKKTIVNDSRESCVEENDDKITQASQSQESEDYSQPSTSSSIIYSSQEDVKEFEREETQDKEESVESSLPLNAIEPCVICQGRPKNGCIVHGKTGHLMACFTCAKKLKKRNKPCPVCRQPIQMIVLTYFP
HIF-2a conf = HIF-2a reporter inhibitor retest, confirmation, luminescence, 786-0 RCC cells. shares compounds with HIF-2a inh. HIF-2a luciferase reporter luminescence, overnight. inhibition, % at 18.8 µM. hit rate 56% among 1,800;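 active means mean inhibition across four replicates of at least 40 percent at the single tested concentration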
HIF-1a counter = HIF-1a luciferase reporter signal reduction – MiaPaCa-2 cells, single concentration, counter-screen for HIF-2a inhibitor project, confirmation; shares compounds with HIF-2a inh; MiaPaCa-2 HIF-1a luciferase reporter, desferoxamine, overnight; inhibition, % at 18.8 µM; hit rate 72% among 1,800;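 active means mean inhibition of the reporter signal across four replicates at the single tested dose of 50% or more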
The depositor's hits bear a star; nt = no result given; ! = repeats disagree. Compounds with a hit are over-represented: about 3.9% of the library has one in this group of screens.

SMILES	KKLEB cytotox	CF NFkB block	HIF-2a inh	Peg3 prom inh	TROY NFkB inh	TWEAK-Fn14 inh	HIF-2a conf	HIF-1a counter	others
O=S(=O)(c1ccccc1)N1CCN(Cc2ccccc2C(F)(F)F)CC1	-6	14	17	10	-15	-20	nt	nt
Cc1ccc(-c2c(C(=O)N/N=C/c3cccnc3)nnn2-c2nonc2N)cc1	-7	-7	3	-5	-23	-8	nt	nt
O=C(Nc1nc2c(Cl)cccc2s1)c1ccc([N+](=O)[O-])o1	1	-25	-154	-12	22	14	nt	nt
COc1cc(C(Nc2ccccn2)c2ccc3ccc(C)nc3c2O)cc(OC)c1O (stereo unspecified)	-34	74*	94*	102*	10	46	nt	nt	Mdm2-MdmX confirm=102*
COC(=O)c1ccc(CN(c2ccc(C(=O)O)c(O)c2)S(=O)(=O)c2ccc(Cl)c([N+](=O)[O-])c2)cc1	-5	23	77*	55*	44	-1	5	57*
COc1ccc(OCc2cccc(C(=O)Nn3cc([N+](=O)[O-])cn3)c2)cc1	-10	2	62*	-135	-26	-8	84*	-47
CCS(=O)(=O)N1CCC(NC(=O)c2ccco2)CC1	-15	2	16	4	-3	3	nt	nt
COc1cc2ccccc2cc1C(=O)NC(=S)Nc1cccc(C(=O)O)c1C	2	8	-12	-8	5	-4	nt	nt
O=C(CCc1c[nH]c2ccccc12)NCCc1ccc2c(c1)OCCO2	-4	12	-1	13	31	42	nt	nt
COc1cccc(-c2coc3cc4oc(=O)c(CCC(=O)O)c(C)c4cc23)c1	1	-40	40*	21	18	3	57*	51*
COc1ccc(F)cc1-c1cc(C(=O)Nc2ccc(C)c(NS(C)(=O)=O)c2)[nH]n1	2	-20	-38	23	21	26	nt	nt
CCOc1ccc(NC(=O)Nc2ccccc2C(N)=O)cc1	-4	2	2	-1	-84	-41	nt	nt
CCC[C@H](CN[C@@H](CNC)[C@H](C)CC)NCCc1cc(C(F)(F)F)cc(C(F)(F)F)c1	-49	13	12	99*	-7	-72	nt	nt	Mdm2-MdmX confirm=103*
Cc1ccc(NC(=O)c2ccc(N3CCOCC3)c([N+](=O)[O-])c2)cc1S(=O)(=O)N1CCOCC1	-5	1	51*	65*	39	45	3	59*
Oc1cc(O)cc(-c2cc3ccc(O)cc3o2)c1	-15	-8	40*	-243	-4	-53	23	11
Oc1ccccc1N=Nc1nc(-c2ccccc2)c(-c2ccccc2)[nH]1	2	81*	17	49	21	33	nt	nt	Mdm2-MdmX confirm=87*
CC(C)c1ccc(OCc2ccc(C(=O)N(C)C)o2)cc1	-1	-10	-254	-266	-35	-21	nt	nt
CC(=O)c1ccc(N2CCN(C(=O)Cn3cnc(S(=O)(=O)N4CCCCC4)c3)CC2)cc1	-5	10	-11	-5	-29	-6	nt	nt
Cc1ccccc1/C(N)=N/OC(=O)c1ccc(F)cc1	-6	7	-140	-166	-22	2	nt	nt
O=C(CCl)N(c1ccccc1)c1c[nH]c2ccccc12	-54*	64*	73*	86*	3	69*	53*	104*	Mdm2-MdmX confirm=103*
